Hits are enriched below; roughly 4.7% of the tested compounds scored in any of these assays.
ADAM17 inh: inhibits human ADAM17; P78536; recombinant ADAM17, EDANS/DABCYL FRET peptide cleavage; inhibition, % at 6.95 µM; 370,000 compounds, 0.83% hits;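 active = inhibition above the mean of compounds lying between control limits plus 3 SD, set per campaign, cut at about 8.5% in these data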;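 note: 0% = DMSO-only wells as the low control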
Target sequence (P78536 215-824 limits assumed): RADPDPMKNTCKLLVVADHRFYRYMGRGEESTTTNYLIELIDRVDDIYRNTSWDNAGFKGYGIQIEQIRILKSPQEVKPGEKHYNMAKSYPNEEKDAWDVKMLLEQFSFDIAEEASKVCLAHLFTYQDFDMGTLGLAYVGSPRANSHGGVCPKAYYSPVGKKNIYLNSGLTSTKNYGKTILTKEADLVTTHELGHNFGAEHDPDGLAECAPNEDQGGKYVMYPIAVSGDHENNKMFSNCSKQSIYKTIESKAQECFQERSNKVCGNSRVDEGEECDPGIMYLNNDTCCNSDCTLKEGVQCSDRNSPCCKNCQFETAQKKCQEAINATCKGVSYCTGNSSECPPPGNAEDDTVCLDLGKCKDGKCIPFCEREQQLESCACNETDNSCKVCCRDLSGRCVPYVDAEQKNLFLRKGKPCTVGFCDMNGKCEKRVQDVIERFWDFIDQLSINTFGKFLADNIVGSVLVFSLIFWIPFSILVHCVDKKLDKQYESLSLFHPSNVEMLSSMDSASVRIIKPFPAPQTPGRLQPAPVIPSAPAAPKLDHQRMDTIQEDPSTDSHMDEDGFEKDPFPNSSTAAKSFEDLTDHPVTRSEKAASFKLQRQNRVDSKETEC
DSG3 Ab inh: inhibitors of pemphigus antibody binding to human desmoglein-3; binding (percent of control), % at 10 µM; DSG3-coupled beads, scFv-anti-DSG3-GFP binding, flow cytometry; active compounds read low; P32926; 310,000 compounds, 0.48% hits; AID 588358;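 active = binding more than 3 SD below its plate's average and above zero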;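 note: hits lower antibody fragment binding to DSG3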
KLK7 zymogen act: activates the human kallikrein-7 zymogen. purified proKLK7, EDANS-DABCYL substrate fluorescence; 100% is mature enzyme control, 0% vehicle. P49862. 370,000 compounds, 0.9% hits. activation, % at 7 µM;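 active = activation above the mean of all tested compounds plus 3 SD, computed per campaign excluding outliers beyond control limits, cut at about 13% in these data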
MPTP block: inhibitors of mitochondrial permeability transition pore. inhibition, % at 10 µM. AID 602449. 360,000 compounds, 1.4% hits. isolated mouse mitochondria, Ca2+ swelling absorbance, 30 min;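 active = inhibition of 50% or more, scaled per plate between neutral and stimulator controls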;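 note: 0% = DMSO wells given calcium and 100% = 1 mM EGTA wells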
ADAM10 inh: ADAM10 inhibition, QFRET primary screen; recombinant ADAM10, EDANS/DABCYL FRET peptide cleavage, 3 h; inhibition, % at 7 µM; 370,000 compounds, 0.62% hits; AID 720582;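 active = inhibition above a per-campaign cutoff equal to the mean of compounds falling between control-based bounds plus 3 SD, cut at about 20% in these data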;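 note: 0% = DMSO wells while the 100% control is not disclosed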
rCAG binder: molecules binding r(CAG) RNA repeats. r(CAG) RNA repeat, TO-PRO-1 dye displacement fluorescence. inhibition, % at 3 µM. 370,000 compounds, 1.3% hits;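 active = inhibition above the plate cutoff, the mean of all test compounds on that plate plus 3 SD, cut at about 35% in these data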;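 note: 0% = DMSO alone and 100% = 100 µM mitoxantrone as full dye displacement; higher means more dye released from RNA so lower well fluorescence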
ADAM10 counter: ADAM10 inhibition, counter-screen for ADAM17 exosite hits; shares compounds with ADAM17 inh; recombinant ADAM10, EDANS/DABCYL FRET peptide cleavage, 3 h; inhibition, % at 6.95 µM; 2,900 compounds, 47% hits; AID 743256;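 active = mean inhibition over the triplicate runs exceeds the activity threshold set in the earlier primary screen, cut at about 20% in these data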;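 note: 0% = DMSO wells and 100% = marimastat wells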
ADAM17 confirm: human ADAM17 inhibition, confirmation. shares compounds with ADAM17 inh. AID 743257. 2,900 compounds, 65% hits. inhibition, % at 6.95 µM. recombinant ADAM17, EDANS/DABCYL QFRET peptide cleavage;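 active = mean inhibition across replicates above the hit cutoff set in the primary screen, cut at about 8.5% in these data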;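 note: 0% = DMSO wells and 100% = marimastat wells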
* hit, by the source's call; . = no result shown.

SMILES	ADAM17 inh	DSG3 Ab inh	KLK7 zymogen act	MPTP block	ADAM10 inh	rCAG binder	ADAM10 counter	ADAM17 confirm
O=C(/C=C/c1ccccc1Cl)Nc1cccc(O)c1	9.2*	95	0	8	6	11	2	4
COC(=O)C1=C(C)N(Cc2cccc(C(F)(F)F)c2)C(=NCc2ccc3c(c2)OCO3)NC1c1ccc(F)cc1 (stereo not given)	9.9*	.	0	.	-7	12	19	12*
COc1ccccc1NC(=O)c1cnc(SCC(=O)NCCc2ccccc2)n(C)c1=O	-2	97	1	0	-6	0	.	.
C[C@H]1C2CC(OC(=O)NCc3ccccc3)C(C2)[C@H]2CCCCN21 (stereo not given in full)	-9	.	0	.	-15	4	.	.
CCCCn1c(NC(=O)CC)c(C#N)c2nc3ccccc3nc21	-62	.	-19	0	-167	14	.	.
Fc1ccc(-c2ccc3c(n2)CCCN3Cc2ccccc2C(F)(F)F)cc1	-7	.	-7	.	-34	4	.	.
CC1(Cc2ccccc2Cl)C(=O)Nc2ccc(OC(F)(F)F)cc21 (stereo not given)	13*	.	0	2	13	-3	21*	13*
O=S(=O)(c1cccc(Cl)c1)N1CCN(S(=O)(=O)c2ccc3c(c2)OCCO3)CC1	10*	100	0	0	12	0	6	6
CCCCOCCCNC(=O)C[C@H]1C[C@@]2(C(=O)OC)C(=C[C@H](C3CCCC3)O[C@@H]2C)N(Cc2ccccc2)C1=O	-1	.	0	.	10	0	.	.
O=C(CN1C(=O)S/C(=C\c2ccc(F)cc2)C1=O)Nc1cccc(S(=O)(=O)NCc2ccco2)c1	9.2*	109	-1	-2	9	25	21*	12*
C=CCOc1ccc(CNc2nn[nH]n2)cc1	9.1*	106	0	2	17	10	-15	-3
Cc1cc(C)nc(NS(=O)(=O)c2ccc(NS(=O)(=O)c3ccccc3)cc2)n1	-4	103	1	-2	-7	2	.	.
COc1cccc(C(=O)/C=C/Nc2ccc(S(=O)(=O)Nc3onc(C)c3C)cc2)c1	0	102	0	2	8	13	.	.
CC1(C)OC2CC3C4CC(F)C5=CC(=O)C=CC5(C)C4(F)C(O)CC3(C)C2(C(=O)CO)O1 (stereo not given)	3	103	0	2	1	-5	.	.
COc1ccccc1NC(=O)Cn1nc(-c2ccc(Cl)cc2)c2ccccc2c1=O	8.7*	98	0	0	14	4	14	14*
CC(C)c1ccc(NC(=O)C2CCCCC2C(=O)O)cc1 (stereo not given)	0	105	0	0	-4	-2	.	.
COc1ccc(-c2nn(-c3ccccc3)cc2/C=C2/SC(=S)N(CCC(=O)O)C2=O)cc1	0	103	1	4	3	20	.	.
COC(=O)CCC1(C(N)=O)CCC(=O)c2ccccc21 (stereo not given)	-5	109	0	0	-5	5	.	.
Cc1oc2cc(O)cc(O)c2c(=O)c1-c1ccc2c(c1)OCCCO2	-1	106	0	4	2	7	.	.
Cc1csc(-c2cnn(-c3ccccc3)c2NC(=O)c2ccc(C(F)(F)F)cc2)n1	9.3*	84	0	0	13	11	18	11*
Cc1cc(N2CCNC[C@@H]2C)ccc1N1C[C@@H](C)O[C@@H](C)C1	-4	.	0	.	-3	5	.	.
Cc1nc2c(OCc3cc(Cl)cc(Cl)c3)cccn2c1N(C)C(=O)CCC1CCCC1	11*	.	1	0	8	4	12	10*
Cc1nc2c(OCCC3CCCCC3)cccn2c1N(C)C(=O)CCC1CCCC1	-2	.	0	-1	-8	1	.	.
CC(COc1cccc(F)c1)CN1CCC(C(O)(c2ccccc2)c2ccccc2)CC1 (stereo not given)	9.8*	.	1	.	14	1	11	6
CCOC(=O)C1=C(c2ccccc2)NC(=O)NC1c1cc(Br)c(O)c(OC)c1 (stereo not given)	10*	114	0	0	-1	-2	13	3
SMILES	ADAM17 inh	DSG3 Ab inh	KLK7 zymogen act	MPTP block	ADAM10 inh	rCAG binder	ADAM10 counter	ADAM17 confirm
Cc1ccccc1-c1cccc2c3c([nH]c12)[C@@H]1C[C@H]2[C@@H](C(=O)N1CC3)[C@H](C)ON2C	-108	.	-24	.	-438	5	.	.
O=C1N=c2ccccc2=C1c1sc(NS(=O)(=O)Cc2ccccc2)nc1O	-5	93	0	7	-1	34	.	.
CCN1C(=O)/C(=C/c2ccc(C)s2)NC1=S	10*	105	0	-1	14	3	12	12*
COc1ccc(NC(=O)CSCC(=O)NCc2cccc(C(F)(F)F)c2)cc1	-2	97	0	2	3	-1	.	.
O=C(O)CNS(=O)(=O)c1ccc(Br)s1	-2	105	0	0	4	0	.	.
CCOC(=O)N1CCN(C(=O)c2cccn3c(=O)c4cc(Br)ccc4nc23)CC1	-63	108	1	-3	-242	-2	.	.
N#CCC[C@@H]1CC[C@]2(CCCN(C(=O)C3CCCC3)C2)O1	-2	.	0	.	1	-1	.	.
COc1ccc(NC(=O)C(c2ccc(C)cc2)N(C)C(=O)Cc2cccs2)cc1 (stereo not given)	9.0*	97	0	4	7	-2	2	6
C=CC[C@@H](CC(=O)N[C@@H](CO)Cc1ccccc1)C(=O)N[C@H](COC(=O)[C@H](CC=C)CC(=O)OC(C)(C)C)Cc1c[nH]c2ccccc12	9.9*	102	1	-2	18	-11	44*	23*
C/C(Sc1nnc(Cc2ccccc2)o1)=C(\O)c1ccccc1	-2	120	0	-2	-5	0	.	.
COc1c(OC(C)=O)ccc(/C=C/c2ccc3ccccc3n2)c1[N+](=O)[O-]	17*	113	0	28	17	13	25*	14*
CCCC(=O)Nc1nc2ccc(OC)cc2s1	1	100	0	0	3	0	.	.
O=C(NCCOCC(F)(F)C(F)F)c1cc(F)c(F)cc1Cl	8.7*	99	0	1	9	1	-7	1
O=S(=O)(c1ccccc1F)N1CCC(c2nc3ccccc3o2)CC1	9.1*	.	0	.	-3	3	13	4
C=CCC[C@@H](Cc1ccc(F)cc1)C(=O)OC[C@@H](NC(=O)[C@@H](CC=C)CC(=O)N[C@H](CO)Cc1ccccc1)C(C)(C)C	9.6*	104	0	-1	18	-4	35*	18*
Oc1c(C(c2ccccn2)N2CCC(Cc3ccccc3)CC2)cc(Cl)c2cccnc12 (stereo not given)	32*	.	0	.	12	1	23*	39*
